NR3A LBD binder: binders of NR3A ligand-binding domain, primary screen, biophysical, differential scanning fluorimetry, uHTS; Glutamate receptor ionotropic, NMDA 3A (GRIN3A) ligand-binding domain; NR3A LBD differential scanning fluorimetry, Tm shift; 0% = protein alone, 100% = glycine-bound protein; Tm shift relative to glycine control, % at 25 µM; actives 2.5% (n = 340,000); AID 1259313, 2017;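 active = melting temperature shift of at least 10% of the positive control shift, at one fixed dose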
proKLK7 act: proKLK7 zymogen activators, primary screen, biochemical, fluorescence intensity. purified proKLK7, EDANS-DABCYL substrate fluorescence; 100% is mature enzyme control, 0% vehicle. activation, % at 7 µM. actives 0.9% (n = 370,000). Kallikrein-7 (Homo sapiens), P49862;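 active = activation above the mean of all tested compounds plus 3 SD, computed per campaign excluding outliers beyond control limits, cut at about 13% in these data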
ADAM10 inh: human ADAM10 inhibitors, primary screen, biochemical, QFRET, HTS; recombinant ADAM10, EDANS/DABCYL FRET peptide cleavage, 3 h; inhibition, % at 7 µM; actives 0.62% (n = 370,000);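 active = inhibition above a per-campaign cutoff equal to the mean of compounds falling between control-based bounds plus 3 SD, cut at about 20% in these data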
rCAG RNA binder: binders of r(CAG) RNA repeats, primary screen, biochemical, fluorescence; inhibition, % at 3 µM; actives 1.3% (n = 370,000); r(CAG) RNA repeat, TO-PRO-1 dye displacement fluorescence;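 active = inhibition above the plate cutoff, the mean of all test compounds on that plate plus 3 SD, cut at about 35% in these data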;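 note: higher means more dye released from RNA so lower well fluorescence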
ADAM17 inh: ADAM17 inhibitors, primary screen, biochemical, QFRET; recombinant ADAM17, EDANS/DABCYL FRET peptide cleavage; AID 720648, 2013; actives 0.83% (n = 370,000); Disintegrin and metalloproteinase domain-containing protein 17 (Homo sapiens), P78536; inhibition, % at 6.95 µM;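 active = inhibition above the mean of compounds lying between control limits plus 3 SD, set per campaign, cut at about 8.5% in these data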
AHR act: AHR activators, primary screen, cell-based, luminescence, luciferase reporter, human; Aryl hydrocarbon receptor (Homo sapiens), P35869; AHR-responsive luciferase reporter cells; AID 2796, 2010; activation, % at 5 µM; actives 2.5% (n = 320,000); in the data active = activation above about 47%
Large screens that a line does not name were inactive. In the library only some 7% were active in any assay of this set; here they are far more common.

CCc1c(C)sc(NC(=S)Nc2nc(C)cc(C)n2)c1C(=O)OC	none
O=S(=O)(c1cccc(-c2nc3n(n2)Cc2ccccc2-3)c1)N1CCCC1	NR3A LBD binder 13
CCOc1cc(C2CC(=O)N3CN(C4CCCCC4)CSC3=C2C#N)ccc1O (stereo not drawn)	none
CCc1nnc(N/N=C/c2ccccc2F)n1N	none
COc1cccc(NC(=O)c2ccc(-c3ccc([N+](=O)[O-])cc3)o2)c1	NR3A LBD binder 17
CCNC(=S)N1CCN(c2nc(-c3cccc(OC)c3)cs2)CC1	NR3A LBD binder 19
O=C(N/N=C\c1cccc(Cl)c1)c1ccc(Cn2cc(Br)c([N+](=O)[O-])n2)o1	NR3A LBD binder 12.4
COc1ccc(C(=O)c2[nH]c(N)c(C(=O)c3c[nH]c4ccccc34)c2-c2ccc(OC)cc2)cc1	none (no result: NR3A LBD binder, AHR act)
COc1cc(/C=N/NC(N)=O)cc(Br)c1OCc1ccc(C)cc1	none
O=C(CSc1ccc(Cl)cc1)Nc1cccc(-c2nnc(-c3ccco3)o2)c1	NR3A LBD binder 10.7
COc1cc(O)c(C(CC(=O)N2CCC(C)CC2)c2ccc3c(c2)OCO3)c(OC)c1 (stereo not drawn)	none (no result: NR3A LBD binder, proKLK7 act, rCAG RNA binder, AHR act)
CC[C@@H]1CC=C[C@H]2[C@H]1C(=O)N(Cc1ccccc1)[C@H]2c1ccc(C(F)(F)F)cc1	NR3A LBD binder 11.5
CCCCn1ccnc1C(=O)c1cccc(S(=O)(=O)N2CC(C)CC(C)C2)c1 (stereo not drawn)	NR3A LBD binder 16
C[C@@H]1CCN(C2CC2)S(=O)(=O)c2ccc(N3CC[C@@H](O)C3)cc2O1	none (no result: NR3A LBD binder, AHR act)
C=CCn1cc(/C=N/Nc2nc3ccccc3[nH]2)c2ccccc21	AHR act 146
CN(c1ccccc1)c1ccc(/C=C/[N+](=O)[O-])cc1	NR3A LBD binder 16.2
Brc1ccc(-c2cn3c(n2)CCc2ccc4cccnc4c2-3)cc1	AHR act 47.1
CCNC(=O)N(C)[C@H]1C[C@H]2c3[nH]c4cccc(-c5ccc6c(c5)OCO6)c4c3CCN2C[C@H]1[C@H](C)O	none (no result: NR3A LBD binder, AHR act)
O=C1c2ccccc2C2Cc3nnccc3CN12 (stereo not drawn)	none (no result: NR3A LBD binder, AHR act)
COc1cccc(C2Nc3cc(Cl)c(S(N)(=O)=O)cc3S(=O)(=O)N2)c1 (stereo not drawn)	NR3A LBD binder 11
O=C(CSc1nc2ccccc2nc1N1CCOCC1)NCc1ccc(Cl)cc1Cl	none (no result: NR3A LBD binder, AHR act)
O=[N+]([O-])c1ccc(Oc2cccc(F)c2)c2ccncc12	AHR act 55
C[C@H](CO)N1C[C@H](C)[C@@H](CN(C)Cc2ccc(C(=O)O)cc2)OCCCC[C@H](C)Oc2ccc(NC(=O)CCC(F)(F)F)cc2C1=O	none (no result: NR3A LBD binder, AHR act)
CC(C)NC(=O)c1ccc(COc2ccc(C(C)(C)C)cc2)o1	NR3A LBD binder 16
COc1ccc(/C=C\C(=O)c2c(O)ccc3c(C)cc(=O)oc23)cc1OC	NR3A LBD binder 13.6
CCn1cc(Br)c(C(=O)NC(=S)Nc2ccc(C(=O)OC)cc2)n1	NR3A LBD binder 12.2
Cc1ccc2nsnc2c1NC(=O)c1ccc(-c2cc(Cl)ccc2Cl)o1	none
Cc1cccc(NC(=O)c2ccc3ccccc3n2)c1C	AHR act 58
Nc1nn(S(=O)(=O)c2ccccc2)cc1-c1cccc([N+](=O)[O-])c1	NR3A LBD binder 22
CC1CC(O)C2C3(C)CCCC2(COC3=O)C12CCC1(CCOC1=O)O2 (stereo not drawn)	none (no result: NR3A LBD binder, AHR act)
COc1ccccc1OCCCn1c(=O)oc2ccc(C)cc21	AHR act 60
COc1ccc(C(=O)N/C(=C\c2cn(S(=O)(=O)N(C)C)c3ccccc23)C(=O)NC(C)C)cc1	none
CN1Cc2nnn(CC3CCCCC3)c2-c2ccccc2S1(=O)=O	none (no result: NR3A LBD binder, AHR act)
